Data reported in PubChem BioAssay (NCI).
Values joined by “and” are separate entries in the source; they are usually repeats but may differ in a detail not shown here. Identical values can stand only once. About 83,000 compounds went through this panel and 20% of them were active in at least one assay; those are over-represented in the sample as a whole.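 The endpoint reported here, percent growth, reads 100 for growth as untreated, 0 for no net growth and -100 for all cells dead.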 Active and inactive are the calls of the source. Rule for the calls: active = growth percent below 10; inactive = the rest.

Tests used:
Test in all cases: NCI-60 one-dose screen, 48 h (100 = growth as untreated, 0 = no growth, -100 = all killed)
Conditions in all cases: 10 µM
[1] = system: T-47D breast
[2] = system: BT-549 breast
[3] = system: MDA-MB-435 melanoma
[4] = system: SW-620 colon
[5] = system: MCF7 breast
[6] = system: HCT-116 colon
[7] = system: HCC-2998 colon
[8] = system: MDA-MB-468 breast
[9] = system: KM12 colon

Measured: growth

CCCCCc1ccc(S(=O)(=O)Nc2cc(-c3csc(N(C)C(C)=O)n3)ccc2N2CCN(C)CC2)cc1
inactive: [2] 48.6% | [3] 25.4% | [7] 20.8% | [8] 14.1%
active: [1] -33.4% | [4] 8.57% | [5] 4.08% | [6] -84.7%

CC(=O)c1cc(C(=O)N2c3ccccc3Sc3ccccc32)n2ccc(C)cc12
inactive: [1] 20.8% | [2] 16% | [3] 28% | [4] 25.6% | [5] 26.5% | [7] 32.7%
active: [6] 7.08% | [8] 3.44%

CCCSc1nc(NC2CC2)c(C#N)c(-c2ccc(OC)cc2)n1
inactive: [1] 88.8% | [2] 88.1% | [3] 106% | [4] 105% | [5] 103% | [6] 74.1% | [7] 115% | [8] 139%

COc1ccc2[nH]c(=O)c(CSc3cccc(N)c3)cc2c1
inactive: [1] 37.5% | [2] 75.1% | [3] 31.6% | [4] 25% | [5] 31% | [6] 52.5% | [7] 44.6% | [8] 34.7%

CC1(C)CC[C@]2(C(=O)NCCCNCCCCNCCCN)CC[C@]3(C)C(=CC[C@@H]4[C@@]5(C)Cc6c([nH]c7ccccc67)C(C)(C)[C@@H]5CC[C@]43C)[C@H]2C1
inactive: [1] 78.7% | [2] 109% | [3] 106% | [4] 113% | [5] 62.9% | [6] 65.3% | [7] 96.5% | [9] 96.4% | [8] 75.3%

Cc1ccc(C(=O)NCCCNc2nc(Nc3ccc(N4CCN(C)CC4)cc3)nc3ccsc23)cc1
active: [1] 4.51% | [6] 9.28%
inactive: [2] 65.4% | [3] 43.9% | [4] 31.6% | [5] 16.6% | [7] 43.7% | [8] 45.4%

C=C(C)[C@@H]1CC[C@]2(C(=O)OC)CC[C@]3(C)[C@H](CC[C@@H]4[C@@]5(C)CC[C@H](N)C(C)(C)[C@@H]5CC[C@]43C)[C@@H]12
active: [1] -73.3% | [2] -63.6% | [3] -97% | [4] -75.6% | [5] -85.4% | [6] -98.3% | [7] -93.6% | [8] -97.2%

Cc1cc2c(c(O)c1Br)-c1ncoc1C(=O)[C@]1(C)CC[C@H](C(C)C)[C@H]21
inactive: [1] 20.6% | [4] 22.8% | [5] 10.1% | [6] 31.1% | [7] 38.2% | [8] 20.3%
active: [2] -24.6% | [3] 5.72%

O=C(c1ccc(O)cc1)C1[C@H](c2ccc(Br)cc2)[C@@H](c2ccccc2)NC12C(=O)Nc1ccc(Br)cc12 (some centres not stated)
active: [3] -25.1% | [4] -28% | [5] -18% | [6] 8.14% | [7] -83.9% | [8] -54%
inactive: [1] 22.2% | [2] 39.3%

COC(=O)C(Cc1ccc(O)c(O)c1)NC(=O)C(CSC/C=C(\C)CCCC(C)CCCC(C)CCCC(C)C)NC(C)=O (configuration not stated)
inactive: [2] 23.3% | [3] 30% | [4] 19.8% | [5] 24.4% | [6] 21.2% | [7] 19.3%
active: [1] -0.796% | [8] 6.4%

CC1(C)CC[C@]2(C(=O)N3CCOCC3)CC[C@]3(C)C(=CC[C@@H]4[C@@]5(C)CC[C@H](NCO)C(C)(C)[C@@H]5CC[C@]43C)[C@H]2C1
active: [1] -72.4% | [2] -92.2% | [3] -96.4% | [4] -88.8% | [5] -80.3% | [6] -88.9% | [7] -78.1% | [8] -97%

CN1CCN(Cc2ccc(C(=O)Nc3cccc(Nc4ccc5c(O)cccc5n4)c3)cc2C(F)(F)F)CC1
active: [1] -36.8% | [2] -58.4% | [3] -91.6% | [4] -84% | [5] -67.1% | [6] -43.9% | [7] -93.2% | [9] -76.7% | [8] -92.7%

COc1ccc(-c2ccc(/C=N/NC(=O)c3[nH]c4ccc(Br)cc4c3-c3ccccc3)s2)cc1
inactive: [1] 72% | [2] 117% | [3] 107% | [4] 44.8% | [6] 37.5% | [7] 112% | [8] 76.6%
active: [5] 6.19%

CC(=O)NS(=O)(=O)c1ccc(NC(=O)CSC2=NC(c3ccccc3)C(C(C)=O)=C(C)N2)cc1 (configuration not stated)
inactive: [1] 99.7% | [2] 116% | [3] 104% | [4] 106% | [5] 95.2% | [6] 102% | [7] 108% | [8] 110%

COc1cc(/C=N/NC(=O)c2ccc3nc(-c4ccc(Cl)cc4)[nH]c3c2)cc(OC)c1OC
107% (inactive) and -89.3% (active): [8]
active: [1] -58.6% | [2] -81.5% | [3] -67.3% | [4] -22.1% | [5] -72.8% | [6] -67.5% | [7] -39.7%
